High-throughput results: PubChem, National Center for Advancing Translational Sciences (NCATS)
AMA1 RON2 block = inhibitors of Plasmodium falciparum AMA1-RON2 interaction; 0.2% of 360,000 active; AlphaScreen AMA1-biotinylated RON2 peptide binding; Potency, µM (titrated, usually from 58.2 µM), without a hit: at the highest dose activity change, negative = inhibition, most hits filed as inhibitors; active means well fitted inhibition curve with a large enough effect; inconclusive means small, poorly fitted or top-dose-only effect; inactive means no such curve, though single readings can be large or run the other way;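 further: potency means the concentration at half of the fitted maximal effect; 0% = vehicle wells and -100% = peptide control; nearly all actives have a fitted effect of over 45% in size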
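AMA1 (3D7) with his tag at 25 nM final met compounds first, then biotinylated RON2 peptide at 25 nM; detection used donor plus acceptor beads, 10 µg/mL apiece, read by AlphaScreen after 30 min at room temperature.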
SARS PLpro yeast = inhibitors of SARS-CoV papain-like protease in yeast; Potency, µM (titrated, usually from 32.9 µM), inactives show at the top dose activity, positive = growth rescue, hits mostly activators; 0.19% of 330,000 active; S. cerevisiae expressing SARS-CoV PLpro, growth rescue; further: potency means the concentration at half of the fitted maximal effect; 0% is about no effect; nearly all actives have a fitted effect of over 55% in size
NS1 function inh = blocks influenza NS1 protein function. Potency, µM (series often up to 46.1 µM), for the others: at the top dose activity, positive = more growth. 0.4% of 270,000 active. AID 2326; further: potency means the concentration at half of the fitted maximal effect; actives are rising curves; nearly all actives have a fitted effect of over 50% in size
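A cell-based growth assay was used: compounds that relieve NS1-induced slow growth of budding yeast raise OD600. Assay medium was yeast nitrogen base with ammonium sulphate and -URA supplement, pH 6.0, with 2% galactose.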
Flu NS1 inh = influenza NS1 function inhibition validation | shares compounds with NS1 function inh | influenza NS1 function cell assay, 15-point titration | activity change, negative = inhibition, % at 32.9 µM | 1,400 tested, under 10 active | AID 492980; further: 0% is about no effect
Numbers without * were called inactive; u = inconclusive; x = no result shown; [ ] = another dose, or the depositor's remark. This is a sample that favours compounds with a hit; in the whole collection about 0.65% have one here. Unless noted, the call rests on the fitted dose curve.

SMILES	AMA1 RON2 block	SARS PLpro yeast	NS1 function inh	Flu NS1 inh
CCC(C(=O)Nc1nccs1)c1ccccc1 (configuration not stated)	-19%	3%	u	x
C[C@H]1C(=O)N(c2ccccc2)[C@@H]1c1ccccc1	-7%	-2%	x	x
Cc1ccc(C2N3CCCN23)cc1 (configuration not stated)	-8%	3%	3%	x
C#CCN(C(=O)C1CCC(=O)N(CCc2cccc(F)c2)C1)C1CCCCC1 (configuration not stated)	-6%	x	x	x
O=[N+]([O-])c1ccc(N=Nc2ccc(O)c3ccccc23)cc1	-27%	x	x	x
COc1ccc(NC(=S)Nc2ccc(S(=O)(=O)N3CCCCC3)cc2)cc1	18%	x	x	x
CCN1CCCC1Cn1cnc2c([nH]c3ccc(OC)cc32)c1=O (configuration not stated)	1%	-1%	-7%	x
O=C1CN(C(=O)c2ccc(Br)o2)C(c2ccccc2)c2cc(Br)ccc2N1 (configuration not stated)	-28%	-6%	11µM*	-10
N[C@@H](Cc1cc(I)c(O)c(I)c1)C(=O)O	-10%	0%	2%	x
CCN(CC)C(=O)CSc1nc2ccccc2c(=O)n1-c1ccccc1OC	-8%	-5%	35µM*	-6
CS(=O)(=O)N(CC(=O)Nc1ccccc1Sc1ccccc1)C1CCCCC1	-27%	15%	u	-1
CC(C)(C)c1nc(N2CCN(C(=O)c3ccco3)CC2)c2nnn(Cc3ccccc3Cl)c2n1	u	0%	13µM*	u
COc1ccccc1CCC(=O)Oc1ccccc1C#N	8%	-3%	3%	x
O=C(O)c1ccc(/C=N/NC(=O)c2ccc(CN3c4cccc5cccc(c45)S3(=O)=O)cc2)cc1	68%	0%	15%	x
COc1cccc(CN2CC(O)=C(c3nc(-c4ccc(Cl)cc4)cs3)C2=N)c1	-4%	x	5µM*	7
O=C(c1ccc(Cl)c(Cl)c1)N1CCC(=O)N(C(COCc2cccc(Cl)c2)Cc2ccccc2)CC1 (configuration not stated)	0%	-36%	22µM*	1
COc1cc(C(=O)NCCc2ccc(S(N)(=O)=O)cc2)cc(OC)c1OC	-4%	-1%	u	1
Cn1c(N)c(C(=O)COC(=O)c2cc(-c3ccccc3)nc3ccccc23)c(=O)n(Cc2ccccc2)c1=O	8%	-22%	u	x
CCC(Cc1ccccc1)NS(=O)(=O)c1c(C)nc2scc(C)n2c1=O (configuration not stated)	-1%	11%	4%	x
C[As+](C)(c1ccc(Br)c([N+](=O)[O-])c1)c1ccc(Br)c([N+](=O)[O-])c1.O=[N+]([O-])O	x	x	-3%	x
Cc1ccc2nc(-c3ccc(NS(=O)(=O)c4c(C)n(C)c(=O)n(C)c4=O)cc3)sc2c1	-6%	1%	7.9µM*	4
Cc1cccc(OCC(=O)NCCN2CCOCC2)c1	-6%	x	1.8µM*	-2
CN(Cc1ccccc1)C(=O)c1cc2ccccc2o1	3%	13%	-47%	x
COc1ccc(/C=N/Nc2nc3ccccc3[nH]2)cc1OC	22%[11.6 µM]	-24%	18%	x
CC(=O)C1=C(O)C(=O)N(c2ccccn2)C1c1ccccc1[N+](=O)[O-] (configuration not stated)	-2%	0%	1%	x
SMILES	AMA1 RON2 block	SARS PLpro yeast	NS1 function inh	Flu NS1 inh
Cc1cc(NC(=O)CC2Oc3ccccc3NC2=O)ccc1Br (configuration not stated)	19%	1%	11%	x
CCN(CC(=O)Nc1c(F)cccc1F)C(=O)CNC(=O)c1ccc(C)s1	-6%	-3%	-35%	x
C1=C[C@H]2CC[C@@H]1N(c1ccccc1)O2	10%	1%	x	x
COc1ccc([C@]23Cc4ccccc4C(O2)C2=C(CC4(CCCCC4)OC2=O)O3)cc1	x	1%[6.58 µM]	14%	x
O=C(O)CC(CC(=O)Nc1ccc(-n2ccc(C(F)(F)F)n2)cc1)c1ccccc1 (configuration not stated)	-10%	-1%	u	-5
COCCN(C(=O)c1cc(Cl)nc2ccccc12)c1c(N)n(Cc2ccccc2)c(=O)[nH]c1=O	-7%	1%	x	x
N#Cc1ccccc1OCC(=O)NC1CCCCCC1	-3%	x	x	x
CCOC(=O)c1c(C)[nH]c(C)c1S(=O)(=O)NC1CCN(C(=O)OCC)CC1	2%	-7%	-1%	x
O=C(CC1C(=O)NCCN1Cc1ccccc1)NCCC1=CCCCC1 (configuration not stated)	14%	0%	7%	x
O=C(CCN1C(=O)C2CC=C(Cl)CC2C1=O)Nc1ccccc1O (configuration not stated)	-7%	-1%	u	9
CC(CCc1ccccc1)NC(=O)C(Cc1ccccc1)NS(=O)(=O)c1cccs1 (configuration not stated)	-5%	8%	-3%	x
Cc1ccc(Cn2nnc3c(=O)[nH]c(C4CCCN(S(=O)(=O)c5ccc(F)cc5)C4)nc32)cc1 (configuration not stated)	-6%	1%	3%	x
O=S(=O)(Nc1nc2ccccc2nc1N1CCc2ccccc2C1)c1ccc(Br)cc1	-3%	-69%	-36%	x
NC(=S)N/N=C/c1ccccc1OCCSc1ccc(Cl)cc1	36%	11%	10µM*	u
O=C(COc1ccc(S(=O)(=O)N2CCCC2)cc1)NCc1cccnc1	14%	0%	u	11
COc1cccc(NC(=O)CCS(=O)(=O)c2ccc3c(c2)oc(=O)n3C)c1	-1%	-6%	2%	x
COc1ccccc1NC(=O)C/C(N)=N/O	36%	10%	13µM*	17
COc1cccc(OC)c1NC(=O)C1CCCN1C(=O)Nc1cccc(Cl)c1 (configuration not stated)	14%	2%	14%	x
NNC(=O)CNC(c1ccccc1)c1cc(Br)ccc1NC(=O)c1ccc(Br)cc1 (configuration not stated)	7%	-18%	7.1µM*	26
Cc1cc(C(=O)N2CCCC(CO)(Cc3ccc(F)cc3)C2)c(C)o1 (configuration not stated)	1%	4%	-22%	x
CC1(C)Cc2ccccc2/C(=C/C(=O)N2CCCCCC2)N1	-12%	6%	7%	x
CC1CN(c2ncnc3c2oc2ccccc23)CC(C)O1 (configuration not stated)	-9%	-2%	-43%	x
COc1cccc(NC(=O)CC2S/C(=N\S(=O)(=O)c3ccccc3)N(c3ccccc3)C2=O)c1 (configuration not stated)	2%	7%	10µM*	20
CCCCOc1cccc(C2/C(=C(/O)c3ccc4c(c3)CC(C)O4)C(=O)C(=O)N2CCN2CCOCC2)c1 (configuration not stated)	7%	2%	12%	x
Cn1cccc1/C=C1\Cc2ccccc2C1=O	-4%	-3%	x	x
COc1cc(/C=N/NC(=O)c2cc(O)cc(O)c2)ccc1OC(=O)c1ccccc1	u	7%	11%	x
